For orientation: inhibition means the relative decrease from the control value, in per cent.

About 2,100 (0.62%) of roughly 340,000 compounds were called active. Only a sample is shown. Results with a measured potency or affinity are listed apart. Unmarked numbers belong to inactive results.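 How the source made its calls: active means first-screen hits whose inhibition reached a set limit at any dose in the follow-up dose series; inconclusive means inhibition above the set first-screen limit but never retested; inactive means the rest.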

This assay deals with Rac GTPase-activating protein 1 (Homo sapiens) (UniProt Q9H0H5). The experiment in a line: MgcRacGAP GTPase-activating activity inhibitors, confirmation, biochemical, ADP Hunter fluorescence, primary and confirmatory (AID 624330).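 Further: fluorescence reports GDP produced by GAP-driven GTP hydrolysis.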 The note with it: MgcRacGAP-stimulated Rac1 GTP hydrolysis, at 30 µM, stronger effect = higher value, GST-tagged Rac1 F28L mutant substrate.
Rac GTPase-activating protein 1 (Homo sapiens), sequence (Q9H0H5 whole entry, looked up): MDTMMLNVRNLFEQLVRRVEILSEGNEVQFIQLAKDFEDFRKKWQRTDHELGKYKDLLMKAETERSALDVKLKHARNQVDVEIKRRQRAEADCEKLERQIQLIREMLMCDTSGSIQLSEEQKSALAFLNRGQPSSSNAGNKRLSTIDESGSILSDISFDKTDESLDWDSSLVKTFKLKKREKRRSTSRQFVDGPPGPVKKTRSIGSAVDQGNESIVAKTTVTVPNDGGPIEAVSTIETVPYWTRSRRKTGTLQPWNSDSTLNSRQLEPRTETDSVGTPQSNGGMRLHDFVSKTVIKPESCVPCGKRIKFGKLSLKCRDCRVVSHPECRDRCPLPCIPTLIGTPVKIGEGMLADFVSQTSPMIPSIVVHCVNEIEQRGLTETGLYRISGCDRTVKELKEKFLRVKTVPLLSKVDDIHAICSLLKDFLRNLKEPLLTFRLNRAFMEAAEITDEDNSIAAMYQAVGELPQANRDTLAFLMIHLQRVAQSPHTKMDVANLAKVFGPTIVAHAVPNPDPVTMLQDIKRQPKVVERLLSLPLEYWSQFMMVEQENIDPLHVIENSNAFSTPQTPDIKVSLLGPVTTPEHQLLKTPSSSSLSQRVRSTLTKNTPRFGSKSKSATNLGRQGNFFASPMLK
As for `CCOC(=O)N1CCC(N2C(=O)c3ccc(C(=O)NCc4ccc(F)cc4)cc3C2=O)CC1`, the inhibition is -5.85%.

For the molecule `CC(=O)c1c(C)[nH]c(C(=O)OCC(=O)Nc2ccc3[nH]c(=O)[nH]c3c2)c1C`, the inhibition was 9.39%.

As to `O=S(=O)(Cc1ccccc1)Nc1ccc(F)cc1`, the inhibition was 8.87%.

With `CC1=Nc2cc(C(=O)O)ccc2Sc2ccc(C)cc21`, the inhibition is -10.1%.

Turning to `CCOC(=O)N1CCC(NC(=O)c2ccc3c(c2)N=C(C)c2ccccc2S3)CC1`, the inhibition is 4.04%.

Take `CC1=Nc2cc(C(=O)NCCCOC(C)C)ccc2Sc2ccc(C)cc21`: the inhibition was 7.38%.

As for `CCC1=Nc2cc(C(=O)O)ccc2Sc2ccccc21`, the inhibition was -0.29%.

Consider `Cc1cccc(N(C(=O)CNC(=O)c2ccco2)C(C(=O)NC2CCCC2)c2cccnc2)c1C` (stereo unspecified), for which the inhibition is 5.36%.

In the case of `Cc1ccccc1OCC1Cn2c(nc3c2c(=O)[nH]c(=O)n3C)O1` (stereo unspecified), the inhibition is 2.68%.

Take `Cc1c(N=Cc2cc3c(cc2Cl)OCO3)c(=O)n(-c2ccccc2)n1C`: the inhibition is 4.04%.

Consider `CC(=O)/C(N=Nc1c(C)n(C)n(-c2ccccc2)c1=O)=C(\C)O`, for which the inhibition was 0.69%.

In the case of `CN1C(=S)N(c2cccnc2)C(=O)/C1=C\c1ccc(N(C)C)cc1`, the inhibition is 12.2%.

With `Cc1c(N2C(=O)/C(=C/c3ccc(N(C)C)cc3)N(C)C2=S)c(=O)n(-c2ccccc2)n1C`, the inhibition is 27.2%.

`Cc1c(O)c(=O)n(-c2ccccc2)n1C`: the inhibition is 2.13%.

On to `Cc1c(NC(=S)N/N=C/c2ccc(Br)cc2)c(=O)n(-c2ccccc2)n1C`, for which the inhibition is 9.41%.

As for `COC(=O)/C(N=Nc1c(C)n(C)n(-c2ccccc2)c1=O)=C(\C)O`, the inhibition is 6.21%.

In the case of `Cc1c(NC(=S)N/N=C/c2cccc(O)c2)c(=O)n(-c2ccccc2)n1C`, the inhibition is 12.8%.

`O=C(Nc1cccc(-c2cccc(F)c2)c1)C1CCN(Cc2ccco2)CC1`: the inhibition was 7.74%.

Consider `O=C(NCCN1C(=O)S/C(=C\c2ccccc2F)C1=O)C1CCCN1C(=O)c1cccs1` (stereo unspecified), for which the inhibition is -14.1%.

For `Cc1ccccc1OCC(=O)N/N=C/c1cn(Cc2ccccc2)c2ccccc12`, the inhibition was 3.64%.

On to `Cc1ccc2nc(-c3ccc(N4C(=N)SC5CS(=O)(=O)CC54)cc3)sc2c1` (stereo unspecified), for which the inhibition is 9.19%.

In the case of `CCOc1ccc(C(=O)N2CCC(C(=O)c3ccc4c(c3)OCCO4)CC2)cc1`, the inhibition was -2.21%.

Take `COc1ccc(/C=C2\CCCC(C(=O)C(F)(F)F)=C2O)cc1`: the inhibition was 4.33%.

`Cc1ccc(S(=O)(=O)Nc2ccc(S(=O)(=O)N3CCOCC3)cc2)cc1`: the inhibition is 0.84%.

`CC1CCc2sc(C(=O)NCCCn3ccnc3)cc2C1` (stereo unspecified): the inhibition was 5.91%.

Consider `O=C(c1cc2c(=O)n3ccccc3nc2s1)N1CCN(Cc2ccccc2)CC1`, for which the inhibition was 4.57%.

Take `Cc1c(N=Cc2nc3ccccc3[nH]2)c(=O)n(-c2ccccc2)n1C`: the inhibition is 17.9%.

In the case of `Cc1c(C(c2ccc(N(C)C)cc2)c2c(C)n(C)n(-c3ccccc3)c2=O)c(=O)n(-c2ccccc2)n1C`, the inhibition is -5.89%.

As for `CCC(C)C1=CC(=Nc2c(C)n(C)n(-c3ccccc3)c2=O)C=C(C(C)CC)C1=O` (stereo unspecified), the inhibition was 9.72%.

As for `CC1=CC(=Nc2c(C)n(C)n(-c3ccccc3)c2=O)C=C(C)C1=O`, the inhibition was -4.18%.

For `Cc1c(N(C)C)c(=O)n(-c2ccccc2)n1C`, the inhibition was 3.4%.

As to `Cc1c(-n2c(=S)[nH]c3ccccc3c2=O)c(=O)n(-c2ccccc2)n1C`, the inhibition was 4.22%.

Take `O=NNc1nc2ccccc2n1Cc1ccccc1`: the inhibition is 7.61%.

`CCOC(=O)C(NC(=O)Nc1ccc(F)cc1F)(Oc1ccc(F)cc1)C(F)(F)F` (stereo unspecified): the inhibition is 7.05%.

For `Cc1cc(NS(C)(=O)=O)c(=O)n(Cc2c(F)cccc2Cl)c1`, the inhibition is -0.27%.

As to `C=CCSc1nc2sc(C)c(C)c2c(=O)n1N`, the inhibition was 2.09%.

Consider `CCc1cc(Cn2nc(-c3ccccc3)cc2C(=O)NCC2CC2)on1`, for which the inhibition is 12%.

For the molecule `COc1cc2c(cc1OC)C(c1cccs1)N(C(=O)c1cccc(S(=O)(=O)N(C)C)c1)CC2` (stereo unspecified), the inhibition is 5.21%.

Regarding `CCOc1ccc(S(=O)(=O)N2CCN(C(=O)CCOc3ccccc3C)CC2)cc1`, the inhibition is 3.82%.

As to `CCOc1ccc(NC(=O)COc2cccc3c2CCN(Cc2cccnc2)C3=O)cc1`, the inhibition was 0.41%.

Take `O=C1CC2(CCN(C(=O)c3cccc(Br)c3)CC2)Oc2ccccc21`: the inhibition is 3.6%.

Consider `COc1ccc(C(=O)Nc2nc3cc(OC)c(OC)cc3c(=O)[nH]2)cc1`, for which the inhibition was 14.9%.

As to `COc1cc2[nH]c(=S)nc(NCCC(C)C)c2cc1OC`, the inhibition is 20.9%.

`COc1cc2nc(Nc3ccc(F)cc3)nc(N)c2cc1OC`: the inhibition was 6.17%.

On to `COc1ccc(CCNc2nc(=S)[nH]c3cc(OC)c(OC)cc23)cc1OC`, for which the inhibition is 39.9%.

Regarding `CSc1nc2c([nH]1)c(=S)n(C)c(=O)n2C`, the inhibition was 8.34%.

For the molecule `COC(=O)C(CC(C)C)NC(=O)CNC(=O)c1ccccc1C` (stereo unspecified), the inhibition was 7.16%.

As to `COc1ccccc1N1CCN(C(=O)c2cccc(N3C(=O)C4C5C=CC(C5)C4C3=O)c2)CC1` (stereo unspecified), the inhibition is 9.14%.

On to `COc1ccc(C2C(=O)NN=C2C)cc1` (stereo unspecified), for which the inhibition is 22.1%.

Turning to `CC1=NNC(=O)C1Oc1ccccc1` (stereo unspecified), the inhibition was 10.8%.

For `Cn1c(N)c(C(=O)COC(=O)/C=C/c2ccccc2)c(=O)n(C)c1=O`, the inhibition is 1.47%.

With `Cc1cnc(NC(=O)CN2CCN(c3ccccn3)CC2)s1`, the inhibition is 2.02%.

For the molecule `CCOc1ccccc1N1CCN(CC(=O)Nc2ncc(C)s2)CC1`, the inhibition was 5.5%.

With `c1ccc(COc2ncnc3c2ncn3CCCNCC2CCCO2)cc1` (stereo unspecified), the inhibition was 7.05%.

`Brc1ccccc1OCCN1CCOCC1`: the inhibition is 17.5%.

With `COc1ccccc1OCCCCCCN1CCN(C)CC1`, the inhibition is -3.02%.

Turning to `COc1ccccc1OCCCCN1CCCCC1`, the inhibition was 3.62%.

`Brc1ccccc1OCCCN1CCOCC1`: the inhibition is 14.8%.

As to `COc1cc(C)ccc1OCCOCCOc1c(C)cc(C)cc1Br`, the inhibition was 3.98%.

Turning to `CCn1c(COc2ccc(=O)n(-c3ccccc3)n2)nnc1SCc1ccccc1C`, the inhibition was -2.27%.

Take `O=C(c1noc2c1CCCCC2)N1CCOCC1`: the inhibition is 1.03%.

For `CC(C)CC(OC(=O)c1nsc(Cl)c1Cl)C(=O)NCC1CCCO1` (stereo unspecified), the inhibition is 5.99%.

For the molecule `Cc1ccc(S(=O)(=O)N2CCN(c3c([N+](=O)[O-])cc(C(F)(F)F)cc3[N+](=O)[O-])CC2)cc1`, the inhibition was 6.82%.

On to `O=C(NC1CCCCCCC1)c1ccc2c(c1)OCO2`, for which the inhibition was 4.04%.

With `O=C(Nc1ccc2c(c1)OCO2)C1CCCCC1`, the inhibition is 6.05%.

Take `CC(C)COC(=O)Cc1c(O)c2ccccc2[nH]c1=O`: the inhibition is 1.69%.

For `CCOC(=O)C1CCN(C(=O)c2cccc(Cl)c2)CC1`, the inhibition was 6.23%.

Regarding `O=C(c1cccnc1)N1CCN(C(=O)c2cccc(Cl)c2)CC1`, the inhibition is -2.27%.

Regarding `CC(C)CC(CO)N1CCN(C(=O)c2cccc(Cl)c2)CCC1=O` (stereo unspecified), the inhibition is 2.07%.

Consider `CN1CCCN(C(=O)c2cccc(Cl)c2)CC1`, for which the inhibition was 3.23%.

Turning to `COc1ccc(N2C(=O)CC(N3CCN(c4ccc(S(C)(=O)=O)cc4)CC3)C2=O)cc1` (stereo unspecified), the inhibition was -1.2%.

With `CN(C)c1ccc(P(=O)(OCc2ccccc2)C(O)c2ccccc2F)cc1` (stereo unspecified), the inhibition was 0.52%.

Take `O=C(Nc1ccc(F)cc1)Nc1nnc(COc2ccccc2F)s1`: the inhibition was 10.4%.

With `CCOc1cc(S(=O)(=O)NCc2cccs2)ccc1Cl`, the inhibition is 8.13%.

For the molecule `CN(C1=NC(=O)CS1)c1ccc(O)cc1`, the inhibition is 9.21%.

Consider `CC(=O)NC1=NC(=O)CS1`, for which the inhibition is 2.93%.

With `COc1ccc(S(=O)(=O)N2CCC(N3CCCC3)CC2)cc1`, the inhibition is 21%.

Take `Cc1ccc2oc(=O)n(CCOc3ccccc3C)c2c1`: the inhibition was 0.34%.

Take `N=C1S/C(=C\c2ccc(-c3ccccc3C(=O)O)o2)C(=O)N1c1ccc2c(c1)OCO2`: the inhibition was 19.7%.

On to `Cc1c(C(=O)O)cccc1-c1ccc(/C=C2/NC(=O)N(c3ccccc3)C2=O)o1`, for which the inhibition is -7.26%.

In the case of `O=C(O)c1ccccc1SC1CC(=O)N(c2ccc3c(c2)OCO3)C1=O` (stereo unspecified), the inhibition was -5.78%.

With `O=C(O)c1ccccc1-c1ccc(/C=C2\SC(=O)N(c3ccccc3)C2=O)o1`, the inhibition is 6.66%.

Turning to `COC(=O)c1ccc(Sc2ccccc2NS(=O)(=O)c2ccc(OC)cc2)nc1`, the inhibition is 7.44%.

Regarding `CC1(c2nnc(-c3cccc(Cl)c3)o2)CC(c2ccccc2F)=NO1` (stereo unspecified), the inhibition is 5.14%.

`CCn1nc(C)c(/C=N/NC(=O)c2ccoc2C)c1C`: the inhibition is 1.28%.

As to `O=C1CC(/C=C/c2ccccn2)=Nc2ccccc2N1`, the inhibition is -8.85%.

Regarding `O=C(O)c1cc(N/N=C/c2cccc3ccccc23)ccc1Cl`, the inhibition was 11.3%.

With `CC(C)n1cc(/C=N/Nc2ccc(C(=O)O)cc2)c2ccccc21`, the inhibition is 24.1%.

On to `COc1ccc2ccccc2c1/C=N/Nc1ccc(Cl)c(C(=O)O)c1`, for which the inhibition is 17.1%.

With `O=C(O)c1cc(N/N=C/c2ccc(-c3ccccc3)cc2)ccc1Cl`, the inhibition was 5.89%.

Consider `CC(C)CC1NC(=O)c2cc3ccccc3cc2-n2c1nc1ccc(Cl)cc1c2=O` (stereo unspecified), for which the inhibition was 6.29%.

On to `COCCCNC(=S)NC1CC2CCCC(C1)N2Cc1ccco1` (stereo unspecified), for which the inhibition was 13.1%.

Consider `COc1ccccc1NS(=O)(=O)c1cc(N)ccc1N1CCOCC1`, for which the inhibition was 16.4%.

For `Nc1ccc(N2CCCCC2)c(S(=O)(=O)Nc2ccc(Cl)cc2)c1`, the inhibition is 3.13%.

Regarding `COc1ccccc1NS(=O)(=O)c1cc(N)ccc1N1CCCCC1`, the inhibition was 5.74%.

For the molecule `O=C(Nc1ccc(N2CCCC2)c(S(=O)(=O)Nc2cccc(C(F)(F)F)c2)c1)c1cccs1`, the inhibition was 7.15%.

Values taken from PubChem BioAssay AID624330 (Southern Research Specialized Biocontainment Screening …, 2012).
